Screens: PubChem, National Center for Advancing Translational Sciences (NCATS)
Rows were chosen to be rich in hits. Some 2.8% of all compounds tested hit in one or more screens of this group.
KCNH2 WT inh = KCNH2 (human, wildtype) channel inhibition; U2OS, BacMam KCNH2, thallium flux FluxOr; active compounds read low; activity change, % at 1.84 µM; AID 720551; 0.37% of 340,000 active;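 active means maximum activity change below -70%; inconclusive means maximum activity change between -70% and -50%; inactive means maximum activity change above -50%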
Target sequence (Q12809 whole entry, looked up): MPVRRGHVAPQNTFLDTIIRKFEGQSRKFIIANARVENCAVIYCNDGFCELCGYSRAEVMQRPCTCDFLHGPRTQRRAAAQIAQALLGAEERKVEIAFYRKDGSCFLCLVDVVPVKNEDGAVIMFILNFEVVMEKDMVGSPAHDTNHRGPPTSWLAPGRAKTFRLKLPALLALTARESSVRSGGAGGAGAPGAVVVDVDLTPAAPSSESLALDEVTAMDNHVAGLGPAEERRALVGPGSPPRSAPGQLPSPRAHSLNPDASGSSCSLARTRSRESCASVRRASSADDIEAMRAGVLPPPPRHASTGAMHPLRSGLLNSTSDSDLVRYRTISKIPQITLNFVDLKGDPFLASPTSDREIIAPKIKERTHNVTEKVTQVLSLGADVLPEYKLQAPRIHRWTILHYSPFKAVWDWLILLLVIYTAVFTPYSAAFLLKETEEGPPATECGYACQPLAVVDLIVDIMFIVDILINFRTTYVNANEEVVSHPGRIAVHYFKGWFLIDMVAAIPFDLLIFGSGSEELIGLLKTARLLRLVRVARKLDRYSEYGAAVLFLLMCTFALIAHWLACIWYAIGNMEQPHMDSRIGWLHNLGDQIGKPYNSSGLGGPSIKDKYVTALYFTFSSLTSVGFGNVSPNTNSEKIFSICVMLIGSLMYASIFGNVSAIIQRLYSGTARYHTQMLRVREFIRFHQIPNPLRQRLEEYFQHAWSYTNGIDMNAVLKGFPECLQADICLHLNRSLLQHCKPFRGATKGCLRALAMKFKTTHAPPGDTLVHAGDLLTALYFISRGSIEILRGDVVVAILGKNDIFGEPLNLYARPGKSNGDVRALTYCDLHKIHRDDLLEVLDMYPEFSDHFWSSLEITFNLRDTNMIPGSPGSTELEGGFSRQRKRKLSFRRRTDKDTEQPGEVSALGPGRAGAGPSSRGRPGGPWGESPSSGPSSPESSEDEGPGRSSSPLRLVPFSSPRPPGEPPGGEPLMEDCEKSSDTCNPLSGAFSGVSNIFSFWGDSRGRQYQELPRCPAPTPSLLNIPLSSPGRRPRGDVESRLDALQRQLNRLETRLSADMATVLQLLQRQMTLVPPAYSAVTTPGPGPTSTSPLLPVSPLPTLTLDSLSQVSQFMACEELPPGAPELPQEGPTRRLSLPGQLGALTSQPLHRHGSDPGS
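U2OS cells transduced with wild-type KCNH2 virus are loaded with FluxOr dye for 45 min, and thallium flux is measured in kinetic reads before and after stimulation buffer. Rate constants are normalized to DMSO controls.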
GLP1R cytotox = cytotoxicity in counter-screen for GLP-1R inverse agonists; HEK293 cAMP-luciferase reporter cells, luminescence, 24 h; Potency, µM (top dose mostly 38.3 µM), usual class: inhibitors; 0.13% of 410,000 active; AID 624418;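 further: loss of luciferase light is scored as toxicity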
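Luminescence readout: signal drop marks cytotoxicity. Plated cells grew 12 h at 37 °C, 5% CO2, received 23 nL compound for 24 h, then got luciferase reagent, read after 12 min at RT.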
GLP-1R agonist = activates the human GLP-1 receptor; Potency, µM (doses to about 45.6 µM), usual class: activators; 0.007% of 380,000 active; HEK293 GLP-1R CRE-luciferase, luminescence, 4-6 h; cells express a hypersensitive GLP-1R form; AID 624172
KCNH2 3.1 inh = inhibitors of human KCNH2 3.1 potassium channel isoform; U2OS KCNH2 3.1, thallium flux FluxOr; active compounds read low; activity change, % (tested at about 1.8 µM); 0.95% of 340,000 active;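 active means maximum activity change below -70%; inconclusive means maximum activity change from -70% to -50%; inactive means maximum activity change above -50%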;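 further: thallium influx rate constant from kinetic fluorescence after stimulation buffer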
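Kinetic fluorescence (2 min after stimulation buffer) measures Tl+ influx through KCNH2 3.1 expressed by viral transduction in U2OS cells; the rate constant is normalized against DMSO controls serving as positive and negative references.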
GLS inh = blocks human kidney-isoform glutaminase activity; GLS enzymatic activity, qHTS titration; O94925; Potency, µM (series often up to 45.5 µM), actives largely listed as inhibitors; 0.21% of 410,000 active
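Two-point fluorescence kinetic (t0, 30 min RT) for hKGA; glutamate detected via glutamate oxidase–HRP–Amplex Red. Substrate: 1 mM L-glutamine solution; buffer 45 mM KH2PO4, pH 8.2.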
GLP-1R inv ag = GLP-1 receptor (human) inverse agonism; P43220; HEK293 GLP-1R CRE-luciferase, luminescence, 24 h; GLP-1R form is constitutively active; Potency, µM (highest dose often 38.3 µM), hits mostly inhibitors; 1.6% of 410,000 active; AID 624417; further: nearly all actives have a fitted effect of over 55% in size
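Cells are plated, allowed 12 hours at 37 deg C, then treated with compounds for 24 hr before luciferase detection reagent is added and luminescence is read after 12 min at room temperature. The HEK293 line carries constitutively active GLP-1R with a cAMP-responsive reporter.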
A number is an active result; – = inactive; ? = inconclusive; · = no result given. Unless noted, the call rests on the fitted dose curve; in most records, active means well fitted curve in the direction sought with a large enough effect; inconclusive means small, poorly fitted or top-dose-only effect, or another doubt; inactive means no such curve, though single readings can be large; an effect the other way counts as inactive or inconclusive.

SMILES	KCNH2 WT inh	GLP1R cytotox	GLP-1R agonist	KCNH2 3.1 inh	GLS inh	GLP-1R inv ag
Cc1ccccc1CN(C)C(C)C(=O)Nc1ccccc1F (centres undefined)	–	–	–	–	–	8.9µM
COc1ccc(C)cc1NC(=O)CN1CCN(C/C=C/c2ccccc2)CC1	-98	–	–	-102	–	–
Cc1ccc(S(=O)(=O)Nc2ccccc2C(=O)Nc2nc(-c3ccc(F)cc3)cs2)cc1	–	?	–	–	–	3.2µM
O=S(=O)(Nc1cccc(F)c1)c1ccc(S(=O)(=O)N2CCOCC2)cc1	–	–	–	-74	–	–
COC(=O)c1ccc(-c2ccco2)n1Cc1nc(-c2ccc(OC)c(OC)c2)oc1C	–	–	–	–	–	10µM
COc1ccc(NC(=O)c2cc3cccc(OC)c3oc2=Nc2ccc(C(=O)O)cc2)cc1OC	–	–	–	–	6.31µM	–
COc1cc(/C=C(\CCC(=O)O)c2nc3ccccc3s2)ccc1OCC(=O)Nc1c(Cl)cccc1Cl	–	–	–	–	10µM	–
O=C(Nc1ccc(F)cc1)N1CCN(C/C=C/c2ccccc2)CC1	–	–	–	–	–	?
Cc1ccc(NC(=O)CCC(=O)c2cccs2)nc1	–	–	–	–	–	–
COc1ccc(/C=N/NC(=O)c2cccnc2)cc1CN1CCOCC1	–	–	–	–	–	–
O=[N+]([O-])c1cc(CN2CCCC2)ccc1Sc1ccc(Cl)cc1	–	–	–	-92.1	–	?
Cc1c(C(=O)N2CCN(c3ccccc3)CC2)sc2ncnc(N3CCN(c4ccccn4)CC3)c12	–	–	–	–	–	–
COc1ccc(C(=O)Oc2cc(C(=S)N3CCOCC3)ccc2OC)cc1	-140.4	?	–	-160.6	–	–
O=C(/C=C/c1ccc(OCCCF)cc1)N1CCN(Cc2ccccc2)CC1	–	–	–	–	–	10µM
CC(C)c1ccc(S(=O)(=O)c2cnc(SCC(=O)Nc3cccc(C(F)(F)F)c3)nc2N)cc1	·	–	–	·	–	?
Cc1cc(NC(=O)C23CCC(C)(C(=O)O2)C3(C)C)no1 (centres undefined)	–	–	–	-191	–	–
Cc1ccccc1C(=O)Nc1ccnn1C1CCN(C(C)Cc2ccccc2F)CC1 (centres undefined)	–	?	–	-76	–	?
O=C(OCc1ccccc1)N1CCC2CC1c1cc(-c3ccccc3)ccc12 (centres undefined)	–	–	–	·	–	?
CC(Oc1ccccc1)C(=O)NC1C(=O)N2C1SC(C)(C)C2C(=O)O (centres undefined)	–	–	–	–	–	–
COc1ccnc2c1c(=O)n(Cc1ccc(Cl)cc1)c(=O)n2C	–	–	–	–	?	–
CCNC(=O)[C@H]1CCCN1C(=O)[C@H](CCCN=C(N)N)NC(=O)[C@H](CC(C)C)NC(=O)[C@H](CC(C)C)NC(=O)[C@@H](Cc1ccc(O)cc1)NC(=O)[C@H](CO)NC(=O)[C@@H](Cc1c[nH]c2ccccc12)NC(=O)[C@H](Cc1cnc[nH]1)NC(=O)[C@@H]1CCC(=O)N1	·	·	–	·	–	·
OC(CNCC1CCCO1)Cn1c2ccc(Cl)cc2c2cc(Cl)ccc21 (centres undefined)	?	?	–	-99	–	?
CCOc1ccc(CNS(=O)(=O)c2cc3c(cc2C)NC(=O)CO3)cc1	·	–	·	·	–	–
O=C(c1ccccc1)c1ccc(OCCOCCN2CCN(Cc3ccccc3)CC2)cc1	-140	–	–	–	–	?
COc1ccccc1N1CCN(C(=O)C2CCN(S(=O)(=O)c3cccs3)CC2)CC1	·	–	·	·	–	–
SMILES	KCNH2 WT inh	GLP1R cytotox	GLP-1R agonist	KCNH2 3.1 inh	GLS inh	GLP-1R inv ag
COc1ccccc1N(C)S(=O)(=O)c1ccc(Cl)c(C(=O)NNC(=O)c2ccccc2O)c1	–	–	–	–	–	11µM
Cc1c(O)ccc(/C=N/Nc2nc(-c3cccnc3)nc3ccccc23)c1O	–	?	–	–	–	10µM
Cc1ccc(NC(=O)C(=O)NCCN2CCN(C(=S)Nc3ccccc3)CC2)cc1	–	–	–	–	–	–
CC12CCC(C(=O)NNc3ccc([N+](=O)[O-])cc3)(CC1=O)C2(C)C (centres undefined)	–	–	–	–	–	8.9µM
CN(CC(=O)NCc1ccc(F)cc1)Cc1ccc(Br)cc1	–	–	–	–	–	?
CCCC(=O)OCC(=O)Nc1cc([N+](=O)[O-])ccc1OC	–	–	–	–	–	–
CCc1nccn1S(=O)(=O)c1ccc2ccc(C)cc2c1	–	–	–	-71	–	–
COc1ccc(C)cc1NC(=O)Nc1ccccc1	-137	–	–	-135	–	?
COc1cc(/C=N\NC(=O)CNC(=O)C(c2ccccc2)c2ccccc2)ccc1O	–	–	–	–	11µM	–
Cc1cccc(CN(CC(=O)N/N=C/c2ccco2)S(=O)(=O)c2ccc(Cl)cc2)c1	–	–	–	–	–	?
Cc1ccc(Nc2cc(C)nc(-c3ccccc3)n2)cc1	–	–	–	-77	–	?
O=C(CN1CCN(Cc2ccccc2)CC1)Nc1ccc([N+](=O)[O-])cc1C(=O)Nc1ccccc1F	-82	?	–	-103	–	?
CCCCCCCCCCCCCCCC(=O)O[C@@H]1CC(C)=C(\C=C/C(C)=C\C=C/C(C)=C\C=C\C=C(C)\C=C\C=C(C)\C=C\C2=C(C)C[C@@H](OC(=O)CCCCCCCCCCCCCCC)CC2(C)C)C(C)(C)C1	·	·	–	·	–	·
CCC(C(=O)c1ccc(O)cc1)c1ccccc1 (centres undefined)	–	–	–	–	–	?
CCOc1ccc(CNC(=O)CSc2nnc(C)c3c(C)n(-c4ccc(Cl)cc4)nc23)cc1	·	–	·	·	–	–
Cc1ccc(-c2nc3scc(CCNS(=O)(=O)c4c(C)noc4C)n3n2)cc1	·	–	·	·	–	–
CC1(C(=O)c2ccccc2)C2c3c(ccc4ccccc34)OC(=O)C21C(=O)N1CCOCC1 (centres undefined)	–	–	–	·	–	–
O=C(Nc1nc2ccccc2n1CCN1CCOCC1)c1ccc(COc2ccccc2Br)o1	–	3.55µM	–	–	–	?
O=C(CNS(=O)(=O)c1cccc(Cl)c1)Nc1ccc(-c2nc3ccccc3s2)cc1	–	–	–	-74	–	–
c1ccc(OCCN2CCN(C(c3ccccc3)c3ccccc3)CC2)cc1	–	–	–	-96	–	?
Cc1[nH]c(-c2ccc(F)cc2)cc1C(=O)N1CCN(c2cccc(Cl)c2)CC1	–	?	–	–	–	5µM
